This is an account of results in PubChem BioAssay (NCI).

The structures appear in SMILES notation. This is part of a sample that, as a whole, favours compounds with a hit. Of some 83,000 tested, about 20% had one in any assay.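 Percent growth is the endpoint: 0 to 100 indicates growth inhibition (40 means 60% inhibition), 0 means no net growth, and negative values indicate cell death.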 Values without a mark were called inactive. Active and inactive are the calls of the source. Rule for the calls: active = growth percent below 10; inactive = the rest.

Test systems include RPMI-8226 leukemia; OVCAR-8 ovarian; OVCAR-5 ovarian; OVCAR-4 ovarian; SK-OV-3 ovarian; IGROV1 ovarian; OVCAR-3 ovarian; HS 578T breast; NCI/ADR-RES ovarian; T-47D breast; BT-549 breast; MDA-MB-435 melanoma; SW-620 colon; MCF7 breast; HCT-116 colon; HCC-2998 colon; KM12 colon.
Assay in all cases: NCI-60 one-dose screen, 48 h (100 = growth as untreated, 0 = no growth, -100 = all killed)
Details in all cases: 10 µM unless noted

Regarding `COc1ccc(CNc2c3ccccc3nc3ccc(OC)cc23)cc1`, the growth in the assay on RPMI-8226 leukemia was -47.7% (active); in the assay on OVCAR-8 ovarian, 25.4%; with OVCAR-5 ovarian it was 30.7%; in the assay with OVCAR-4 ovarian, 18.4%; in the assay with SK-OV-3 ovarian, 47.2%; in the assay with IGROV1 ovarian it was 11.2%. The growth in the assay on OVCAR-3 ovarian is 40.4%; with HS 578T breast, 25.9%; in the assay with NCI/ADR-RES ovarian it was 16.2%; with T-47D breast, 34.2%; with BT-549 breast, 43%; in the assay on MDA-MB-435 melanoma, 19%. In addition, the growth was 15.8% in the assay with SW-620 colon; -29.8% (active) in the assay with MCF7 breast; 12.7% in the assay on HCT-116 colon; -57.6% (active) in the assay on HCC-2998 colon; 27.6% with KM12 colon.

As for `CCCCOC(=O)c1cc(O)c(O)c(O)c1`, the growth with RPMI-8226 leukemia was 59.2%; in the assay on OVCAR-8 ovarian, 68.6%; with OVCAR-5 ovarian it was 92.2%; in the assay on OVCAR-4 ovarian, 58.9%; in the assay on SK-OV-3 ovarian, 85.1%; in the assay with IGROV1 ovarian, 55.6%. The growth in the assay with OVCAR-3 ovarian is 61.8%; with HS 578T breast, 86.4%; with NCI/ADR-RES ovarian it was 74.4%; in the assay with BT-549 breast, 67.4%; with MDA-MB-435 melanoma, 74.8%; in the assay on SW-620 colon, 80.2%. Moreover, the growth in the assay with MCF7 breast was 84.9%; in the assay on HCT-116 colon it was 64.9%; with HCC-2998 colon it was 92.5%; in the assay on KM12 colon, 69%.

As to `CCOC(=O)Nc1ccc2nc(N3CCCCCC3)sc2c1`, the growth in the assay on RPMI-8226 leukemia is 19.5%; in the assay with OVCAR-8 ovarian, 32.7%; with OVCAR-5 ovarian it was 65.7%; in the assay on OVCAR-4 ovarian, 57.5%; in the assay with SK-OV-3 ovarian, 5.7% (active); in the assay with IGROV1 ovarian, 49.8%. The growth in the assay on OVCAR-3 ovarian was -20.5% (active); in the assay on HS 578T breast, 43.7%; with NCI/ADR-RES ovarian, 0.974% (active); with T-47D breast, 41.6%; in the assay with BT-549 breast it was 65.7%; in the assay with MDA-MB-435 melanoma, 7.4% (active). Also, the growth was 24.5% with SW-620 colon; 19.5% in the assay with MCF7 breast; 27.9% in the assay on HCT-116 colon; 50.3% in the assay with HCC-2998 colon; 21.6% in the assay with KM12 colon.

Regarding `COc1ccc(-c2cnc(-c3ccncc3-c3cccc(OC)c3)o2)cc1`, the growth in the assay on RPMI-8226 leukemia was 8.95% (active); in the assay with OVCAR-8 ovarian, 26%; in the assay with OVCAR-5 ovarian, 57.4%; in the assay on OVCAR-4 ovarian, 37.6%; in the assay with SK-OV-3 ovarian it was -5.44% (active); with IGROV1 ovarian, 37.1%. The growth in the assay on OVCAR-3 ovarian is -13.1% (active); in the assay on HS 578T breast, 53.3%; in the assay on NCI/ADR-RES ovarian, 10.1%; in the assay with T-47D breast, 37.2%; with BT-549 breast it was 37.1%; in the assay on MDA-MB-435 melanoma, 4.88% (active). Also, the growth in the assay with SW-620 colon is 22.5%; with MCF7 breast, 16.4%; in the assay on HCT-116 colon it was 4.92% (active); in the assay on HCC-2998 colon, 17.3%; with KM12 colon it was -28.6% (active).

Turning to `CSc1nc(N)c2[nH]c(-c3cc4ccccc4[nH]c3=O)nc2n1`, the growth is 85.1% in the assay on RPMI-8226 leukemia; 90.2% in the assay with OVCAR-8 ovarian; 119% in the assay with OVCAR-5 ovarian; 83.7% in the assay on OVCAR-4 ovarian; 66.1% in the assay with SK-OV-3 ovarian; 61.5% in the assay with IGROV1 ovarian. Besides, the growth in the assay with OVCAR-3 ovarian is 119%; with HS 578T breast, 94.6%; with NCI/ADR-RES ovarian it was 94.8%; with BT-549 breast, 47.9%; in the assay with MDA-MB-435 melanoma, 102%; in the assay on SW-620 colon, 90.1%. Moreover, the growth in the assay on MCF7 breast is 65.7%; in the assay with HCT-116 colon, 53.9%; in the assay with HCC-2998 colon, 95%; in the assay on KM12 colon it was 96.9%.

As for `ClCc1c(Cl)c(Cl)c(Cl)c(CCl)c1Cl`, the growth in the assay on RPMI-8226 leukemia was 18.4%; with OVCAR-8 ovarian it was 49.5%; in the assay with OVCAR-5 ovarian, 118%; in the assay with OVCAR-4 ovarian, -66.2% (active); in the assay on SK-OV-3 ovarian it was 113%; in the assay on IGROV1 ovarian it was 4.3% (active). Moreover, the growth is -94.5% (active) with OVCAR-3 ovarian; 89.3% in the assay on HS 578T breast; 87.5% in the assay with BT-549 breast; 52.2% in the assay with MDA-MB-435 melanoma; -82.2% (active) in the assay with SW-620 colon; -4.94% (active) in the assay on MCF7 breast. In addition, the growth in the assay on HCT-116 colon is -76.8% (active); with HCC-2998 colon it was 88.6%; in the assay with KM12 colon, 24.8%.

Consider `NC(=O)c1ccc[n+](Cc2ccccc2)c1`, for which the growth was 89.9% with RPMI-8226 leukemia; 103% in the assay with OVCAR-8 ovarian; 96.2% with OVCAR-5 ovarian; 102% in the assay on OVCAR-4 ovarian; 113% in the assay with SK-OV-3 ovarian; 111% with IGROV1 ovarian. Moreover, the growth with OVCAR-3 ovarian is 107%; in the assay on HS 578T breast it was 98.5%; with BT-549 breast it was 118%; with MDA-MB-435 melanoma it was 98.2%; in the assay on SW-620 colon, 102%; with MCF7 breast it was 103%. For the same compound, the figures for the growth in the assay with HCT-116 colon, in the assay on HCC-2998 colon and in the assay with KM12 colon were 99.9%, 102% and 102%, respectively.

As to `COc1nccc2c(Sc3ccccc3)nc(N)nc12`, the growth with RPMI-8226 leukemia is 93.2%; with OVCAR-8 ovarian, 101%; in the assay with OVCAR-5 ovarian, 107%; with OVCAR-4 ovarian, 99.7%; in the assay with SK-OV-3 ovarian, 114%; with IGROV1 ovarian it was 114%. Moreover, the growth is 119% in the assay on OVCAR-3 ovarian; 113% in the assay with HS 578T breast; 106% with NCI/ADR-RES ovarian; 107% in the assay with T-47D breast; 85.9% in the assay with BT-549 breast; 110% in the assay with MDA-MB-435 melanoma. The growth is 109% in the assay with SW-620 colon; 91.9% in the assay with MCF7 breast; 97.6% with HCT-116 colon; 106% in the assay with HCC-2998 colon; 113% with KM12 colon.

Turning to `CC1=C(O)C(=O)CC1`, the growth was 110% with RPMI-8226 leukemia; 101% with OVCAR-8 ovarian; 112% in the assay with OVCAR-5 ovarian; 105% in the assay on OVCAR-4 ovarian; 107% in the assay on SK-OV-3 ovarian; 107% in the assay with IGROV1 ovarian. The growth in the assay with OVCAR-3 ovarian is 115%; in the assay on HS 578T breast, 107%; in the assay with NCI/ADR-RES ovarian, 106%; in the assay on T-47D breast it was 103%; in the assay on BT-549 breast it was 89%; with MDA-MB-435 melanoma, 98.1%. In addition, the growth is 108% in the assay with SW-620 colon; 91.8% in the assay on MCF7 breast; 105% in the assay on HCT-116 colon; 99.7% in the assay with HCC-2998 colon; 104% in the assay with KM12 colon.

Take `CCC(=O)OCc1ccc(OC)cc1`: the growth is 107% in the assay with RPMI-8226 leukemia; 102% in the assay with OVCAR-8 ovarian; 95% in the assay with OVCAR-5 ovarian; 107% with OVCAR-4 ovarian; 108% in the assay on SK-OV-3 ovarian; 102% in the assay on IGROV1 ovarian. The growth in the assay on OVCAR-3 ovarian is 110%; in the assay on HS 578T breast it was 135%; in the assay with NCI/ADR-RES ovarian, 99.4%; with T-47D breast, 103%; in the assay with BT-549 breast, 104%; in the assay on SW-620 colon, 111%. The growth was 107% in the assay with MCF7 breast, 98.7% with HCT-116 colon and 137% with KM12 colon.
